Activity calls are given as the source filed them.
How the values were obtained:
[1] = E. coli DRC41 culture turbidity changes, primary screen, E. coli filamentation inducer project, strain DRC41, OD650, 48 h (AID 1152);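 note: E. coli MC1000 strain DRC41 lacking acrAB efflux pump and sulA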; conditions: E. coli DRC41 (acrAB sulA), higher = more signal, called active from +8 up or from −8 down
[2] = small-molecule binders of probe aLefty1, primary screen, biochemical, small-molecule microarray, 635/667 nm fluorescence (AID 1153); conditions: higher = more signal;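 note: score merges spot fluorescence with signal-to-noise ratio from the scanned slide images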
[3] = PSAC antagonists in infected red cells, primary screen, cell-based, P. falciparum Indochina, OD700, 1 h (AID 1154); conditions: P. falciparum Indochina infected RBC osmotic lysis, higher = more signal, called active from +8 up or from −8 down
[4] = PSAC antagonists in infected red cells, primary screen, cell-based, P. falciparum Indochina, OD700, 2 h (AID 1155);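 note: lysis reports solute entry through the parasite surface anion channel PSAC; channel blockers reduce lysis of infected cells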; conditions: P. falciparum Indochina infected erythrocytes, osmotic lysis OD700; higher = more signal, called active from +8 up or from −8 down
[5] = osmotic lysis modulators in infected erythrocytes, primary screen, PSAC antagonist project, cell-based, P. falciparum Indochina, OD700, 3 h (AID 1156); conditions: higher = more signal, called active from +8 up or from −8 down
[6] = PSAC antagonists in infected red cells, primary screen, cell-based, P. falciparum Indochina, OD700, 18 h (AID 1157); conditions: P. falciparum Indochina infected erythrocytes, osmotic lysis OD700, 18 h; higher = more signal, called active from +8 up or from −8 down
[7] = modulators of S6 phosphorylation in cells, primary screen, cell-based, A549, cytoblot, luminescence, serum-stimulated (AID 1158); conditions: A549 phospho-S6 cytoblot, 5 h, higher = more signal;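 note: serum-stimulated A549 lung adenocarcinoma cells; signal is phosphorylated S6 detected by cytoblot immunostaining with HRP secondary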
[8] = target: NADPH oxidase 2 (Homo sapiens) (UniProt P04839); experiment: NOX2-dependent H2O2 signal modulators, primary screen, NOX inhibitor project, cell-based, HEK293-NOX2, PMA-stimulated, Amplex Red fluorescence (AID 1159); conditions: 45 min, higher = more signal, called active from +8 up or from −8 down; note: test concentration not given here
Sequence of NADPH oxidase 2 (Homo sapiens) (P04839 whole entry, looked up): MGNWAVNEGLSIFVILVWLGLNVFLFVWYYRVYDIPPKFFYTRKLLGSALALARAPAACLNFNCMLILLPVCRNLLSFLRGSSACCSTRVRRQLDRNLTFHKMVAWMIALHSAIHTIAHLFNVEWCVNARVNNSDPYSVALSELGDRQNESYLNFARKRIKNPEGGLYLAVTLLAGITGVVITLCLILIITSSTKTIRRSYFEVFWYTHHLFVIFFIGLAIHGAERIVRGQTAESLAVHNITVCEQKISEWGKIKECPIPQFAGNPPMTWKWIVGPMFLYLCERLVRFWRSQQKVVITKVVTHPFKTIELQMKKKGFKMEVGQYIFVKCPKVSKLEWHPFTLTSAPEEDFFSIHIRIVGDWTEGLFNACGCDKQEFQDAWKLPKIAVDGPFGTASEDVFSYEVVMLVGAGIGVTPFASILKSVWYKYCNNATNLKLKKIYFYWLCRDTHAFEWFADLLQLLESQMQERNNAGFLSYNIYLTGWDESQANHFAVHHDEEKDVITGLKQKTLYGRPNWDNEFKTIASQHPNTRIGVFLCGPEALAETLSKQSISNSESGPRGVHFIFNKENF

[9] = target: NADPH oxidase 4 (Homo sapiens) (UniProt Q9NPH5); experiment: NOX4-dependent H2O2 signal modulators, primary screen, NOX inhibitor project, cell-based, HEK293-NOX4, tetracycline-induced, Amplex Red fluorescence (AID 1160); conditions: 45 min, higher = more signal, called active from +8 up or from −8 down
Sequence of NADPH oxidase 4 (Homo sapiens) (Q9NPH5 whole entry, looked up): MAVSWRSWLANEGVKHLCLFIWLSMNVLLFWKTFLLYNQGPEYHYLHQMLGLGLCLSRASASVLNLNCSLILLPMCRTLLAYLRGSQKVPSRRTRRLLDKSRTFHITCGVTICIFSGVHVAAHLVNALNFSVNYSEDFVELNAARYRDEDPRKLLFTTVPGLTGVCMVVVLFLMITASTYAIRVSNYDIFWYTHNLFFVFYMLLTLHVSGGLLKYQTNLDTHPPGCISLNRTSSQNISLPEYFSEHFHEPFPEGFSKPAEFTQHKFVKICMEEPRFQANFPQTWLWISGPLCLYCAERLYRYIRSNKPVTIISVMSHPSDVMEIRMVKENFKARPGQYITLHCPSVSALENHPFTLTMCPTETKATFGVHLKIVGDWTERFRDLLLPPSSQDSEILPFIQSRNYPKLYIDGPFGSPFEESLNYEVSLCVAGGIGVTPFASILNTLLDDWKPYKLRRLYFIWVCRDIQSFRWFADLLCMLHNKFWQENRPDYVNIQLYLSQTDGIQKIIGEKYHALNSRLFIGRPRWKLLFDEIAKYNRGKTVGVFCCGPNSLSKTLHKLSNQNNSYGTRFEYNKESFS

[10] = target: NADPH oxidase 5 (Homo sapiens) (UniProt Q96PH1); experiment: NOX5-dependent H2O2 signal modulators, primary screen, NOX inhibitor project, cell-based, HEK293-NOX5, Amplex Red fluorescence (AID 1161); conditions: HEK293-NOX5, ionomycin, 45 min, higher = more signal
Sequence of NADPH oxidase 5 (Homo sapiens) (Q96PH1 whole entry, looked up): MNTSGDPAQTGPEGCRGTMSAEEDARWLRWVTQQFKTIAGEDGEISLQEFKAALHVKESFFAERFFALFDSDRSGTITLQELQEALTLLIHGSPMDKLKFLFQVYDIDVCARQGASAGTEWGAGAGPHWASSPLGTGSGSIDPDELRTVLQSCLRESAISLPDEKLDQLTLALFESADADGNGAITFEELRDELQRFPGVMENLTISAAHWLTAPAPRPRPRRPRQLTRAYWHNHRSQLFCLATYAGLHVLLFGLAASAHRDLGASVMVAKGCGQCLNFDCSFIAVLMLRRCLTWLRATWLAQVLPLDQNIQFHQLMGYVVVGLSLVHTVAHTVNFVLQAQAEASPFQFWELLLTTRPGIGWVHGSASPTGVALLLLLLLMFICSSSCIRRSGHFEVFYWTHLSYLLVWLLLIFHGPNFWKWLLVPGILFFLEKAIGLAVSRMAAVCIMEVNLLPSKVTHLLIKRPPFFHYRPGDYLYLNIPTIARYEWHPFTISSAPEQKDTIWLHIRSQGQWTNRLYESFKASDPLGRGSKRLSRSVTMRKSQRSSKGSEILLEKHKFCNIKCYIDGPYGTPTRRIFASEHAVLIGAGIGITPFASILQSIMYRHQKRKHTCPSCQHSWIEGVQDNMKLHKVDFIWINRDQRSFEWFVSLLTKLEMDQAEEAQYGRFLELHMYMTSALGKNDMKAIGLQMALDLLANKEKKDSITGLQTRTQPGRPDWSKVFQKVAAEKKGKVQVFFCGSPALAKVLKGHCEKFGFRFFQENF

| SMILES | z-score [1] | composite z-score [2] | z-score [3] | z-score [4] | z-score [5] | z-score [6] | z-score [7] | z-score [8] | z-score [9] | z-score [10] |
| --- | --- | --- | --- | --- | --- | --- | --- | --- | --- | --- |
| C=CC[C@@]1(C(=O)N2CCOCC2)N=C(c2ccc(OCCCO)cc2)O[C@@H]1c1ccccc1CN=[N+]=[N-] | -0.124 (inactive) | 0.789 | 21.5 (active) | 4.83 (inactive) | 1.61 (inactive) | 0.986 (inactive) | 0.36 | -0.305 (inactive) | 0.645 (inactive) | -1.07 |
| C=CCNC(=O)[C@@H]1[C@H]2C(=O)O[C@H](c3ccccc3)[C@H](c3ccccc3)N2[C@H](c2ccc(O)cc2)[C@@]12C(=O)N(C(=O)OCCOC)c1ccc(C#CC3(O)CCCCCC3)cc12 | 2.23 (inactive) | -0.639 | 0.776 (inactive) | -0.353 (inactive) | 0.469 (inactive) | 0.682 (inactive) | 0.305 | -0.00516 (inactive) | 0.395 (inactive) | 0.849 |
| CCOC(=O)c1ccc(NC(=O)O[C@H]2[C@H](OC(=O)Nc3ccc4c(c3)OCO4)[C@H](OC(=O)Nc3ccc4c(c3)OCO4)[C@@H](OC)O[C@@H]2CO)cc1 | -0.351 (inactive) | 0.408 | 23.4 (active) | 6.99 (inactive) | 0.726 (inactive) | 1.55 (inactive) | -0.535 | -0.984 (inactive) | -0.54 (inactive) | -1.28 |
| Cc1ccc(S[C@]2(C(=O)O)CC(=O)N(Cc3ccccc3Cl)[C@@H]2c2ccc(CO)cc2I)cc1 | -0.754 (inactive) | -0.814 | 8.88 (active) | 1.4 (inactive) | 0.767 (inactive) | 0.744 (inactive) | -0.0366 | 3.66 (inactive) | -2.51 (inactive) | -0.915 |
| COCCOC(=O)N1C(=O)[C@@]2(c3cc(C#Cc4ccc(OC)cc4)ccc31)[C@H](c1ccccc1OCCO)N1[C@H](c3ccccc3)[C@H](c3ccccc3)OC(=O)[C@H]1[C@@H]2C(=O)N1CCCCCCC1 | 2.97 (inactive) | 2.81 | 0.999 (inactive) | 0.57 (inactive) | 0.338 (inactive) | -0.122 (inactive) | 1.99 | -0.126 (inactive) | 0.201 (inactive) | 1.19 |
| OCCCC1=CC(c2ccc(CN3CCCC3)cc2)N(Cc2sc3ccccc3c2Cl)CC1 (stereo not given) | -1.6 (inactive) | 0.527 | 7.15 (inactive) | 1.29 (inactive) | 0.314 (inactive) | 1.19 (inactive) | -0.319 | -5.42 (inactive) | -2.03 (inactive) | -2.27 |
| Cc1cc(C)c(C(O)C2C=CC3C(=O)N(c4ccccc4)C(=O)C3N2Nc2ccc(C(C)C)cc2)c(C)c1 (stereo not given) | -1.53 (inactive) | 0.51 | 1.02 (inactive) | 1.14 (inactive) | 0.858 (inactive) | 1.05 (inactive) | -0.484 | -1.82 (inactive) | -3.87 (inactive) | -7.33 |
| COc1ccc([Si](C)(C)[C@H]2[C@H](CCn3cc([C@H](O)c4ccccc4)nn3)O[C@@]3(C(=O)N(Cc4ccc(N5C(=O)c6cccc7cccc5c67)cc4)c4ccccc43)[C@@H]2C)cc1 | 0.0759 (inactive) | 0.0091 | 1.97 (inactive) | 0.485 (inactive) | 0.0591 (inactive) | 0.646 (inactive) | 0.243 | 0.892 (inactive) | 0.925 (inactive) | 2.01 |
| CCOC(=O)C[C@H]1[C@H](OC(=O)c2cc3ccccc3oc2=O)[C@@H](NC(=O)c2ccc(-c3ccccc3)cc2)c2cc(OCCCO)ccc2N1C(=O)c1ccc2ccccc2n1 | -0.216 (inactive) | 0.132 | 3.37 (inactive) | 1.07 (inactive) | 0.723 (inactive) | 0.523 (inactive) | -0.577 | 0.858 (inactive) | 0.688 (inactive) | 1.11 |
| CN(C)CCCNC(=O)[C@@H]1c2ccccc2C(=O)N(Cc2ccccc2Cl)[C@H]1c1ccc(CO)cc1 | 0.681 (inactive) | 0.022 | 3.77 (inactive) | 0.603 (inactive) | 1.68 (inactive) | 0.599 (inactive) | 0.517 | 0.277 (inactive) | 0.691 (inactive) | -0.0877 |
| CN(C)CCCNC(=O)[C@@]1(c2ccc([N+](=O)[O-])cc2)CC(=O)N(CC23CC4CC(CC(C4)C2)C3)[C@@H]1c1ccc(CO)cc1I | -5.6 (inactive) | 0.198 | 11.4 (active) | 2.32 (inactive) | -8.44 (active) | 0.352 (inactive) | -2.32 | -10.3 (active) | -5.46 (inactive) | -7.32 |
| CN1C(=O)C2C=CC(C(O)c3ccccn3)N(N(c3ccccc3)c3ccccc3)C2C1=O (stereo not given) | -1.06 (inactive) | 0.0774 | 1.5 (inactive) | 1.14 (inactive) | 0.303 (inactive) | 1.05 (inactive) | -0.618 | -0.486 (inactive) | -1.94 (inactive) | -2.33 |
| CCCCCCCCCCC(O)C1C=CC2C(=O)N(C)C(=O)C2N1NC(=O)OC(C)(C)C (stereo not given) | -3.07 (inactive) | -0.239 | 8.95 (active) | 2.45 (inactive) | -1.28 (inactive) | 1.81 (inactive) | -1.36 | -0.67 (inactive) | -7.78 (inactive) | -3.78 |
| COC(=O)c1cn(C[C@@H](Cc2ccccc2)NC(=O)N[C@H](CO)CCc2oc(C(C)=O)c(C(=O)OC)c2C(=O)OC)nn1 | 0.555 (inactive) | 0.238 | 14.3 (active) | 2.29 (inactive) | 1.08 (inactive) | 0.872 (inactive) | 0.419 | 0.744 (inactive) | 1.01 (inactive) | 1.84 |
| CCOC(=O)C1=C[C@@H](c2ccccc2)N(S(=O)(=O)c2ccc(C)cc2)[C@H]1c1ccccc1Cl | -1.18 (inactive) | 0.138 | 1.35 (inactive) | 1.16 (inactive) | -0.0415 (inactive) | 0.805 (inactive) | -0.48 | 0.574 (inactive) | 0.138 (inactive) | 0.405 |
| O=C1NC(=O)C2C1C=CC(C(O)c1ccco1)N2Nc1ccccn1 (stereo not given) | -1.23 (inactive) | -0.145 | -0.379 (inactive) | 0.74 (inactive) | -0.314 (inactive) | 0.581 (inactive) | -1.19 | -1.35 (inactive) | -2.89 (inactive) | -1.78 |
| C[C@@H]1NC(=O)[C@@]23C(=O)N[C@@H](Cc4ccccc4)C2[C@H](C)[C@@]2(C)O[C@H]2C3/C=C/C/C=C\CNC(=O)[C@@H]2CCCN2C1=O (stereo not given in full) | -0.906 (inactive) | -0.147 | 0.518 (inactive) | -0.0429 (inactive) | -1.12 (inactive) | -0.161 (inactive) | 0.0613 | -0.0487 (inactive) | 0.581 (inactive) | -2.64 |
| COc1ccc(NC(=O)O[C@H]2[C@H](OC(=O)Nc3ccccc3)[C@@H](OC(=O)Nc3ccccc3)[C@@H](OC)O[C@@H]2CO)cc1 | -0.302 (inactive) | 0.113 | 4.49 (inactive) | 0.463 (inactive) | 0.316 (inactive) | 0.373 (inactive) | 0.256 | -7.53 (inactive) | -0.713 (inactive) | -2.43 |
| COc1ccc([Si](C)(C)[C@H]2[C@H](CC(=O)N(CCO)Cc3ccccc3)O[C@@]3(C(=O)N(Cc4cccc(N5CCOC5=O)c4)c4ccccc43)[C@@H]2C)cc1 | 0.359 (inactive) | 0.114 | 12.9 (active) | 2.72 (inactive) | 1.68 (inactive) | 1.31 (inactive) | 0.315 | 0.681 (inactive) | 0.7 (inactive) | 2.48 |
| CC(c1ccccc1)C(O)C1C=CC2C(=O)N(c3ccccc3)C(=O)C2N1Nc1ccc([N+](=O)[O-])cc1 (stereo not given) | 0.179 (inactive) | 0.175 | 20.8 (active) | 5.25 (inactive) | 0.283 (inactive) | 1.61 (inactive) | -0.438 | -0.7 (inactive) | -1.18 (inactive) | -1.38 |
| COc1ccc(CN(C2=CC[C@@]3(C(N)=O)C(=O)C(Cl)=C(Cl)C(=O)[C@@]3(C#N)C2)S(=O)(=O)c2ccc(Br)cc2)cc1 | 1.3 (inactive) | -0.0042 | 5.11 (inactive) | -1.24 (inactive) | -1.94 (inactive) | -2.3 (inactive) | 0.881 | 1.76 (inactive) | -0.275 (inactive) | 0.362 |
| COCC1=C2[C@@H](CCc3ccccc3)OB(O)C[C@@H]2[C@@H]2C(=O)C=CC(=O)[C@@H]2C1 | -0.204 (inactive) | -0.0386 | 2.09 (inactive) | -0.122 (inactive) | -0.623 (inactive) | -0.0621 (inactive) | 0.154 | -0.109 (inactive) | -0.383 (inactive) | 1.01 |
| CC(C)N1CC=CC23O[C@@H]4C=CCOC(=O)[C@@H]4[C@H]2C(=O)N(CCCO)[C@@H]3C1=O (stereo not given in full) | 2.97 (inactive) | -0.14 | 1.08 (inactive) | 0.0983 (inactive) | 0.976 (inactive) | -0.137 (inactive) | 1.89 | 0.0484 (inactive) | -1.52 (inactive) | -1.36 |

— PubChem BioAssay
